The values that follow come from ChEMBL document CHEMBL1201862, “PubChem BioAssay data set” (2004).

Where “and” joins values, the source holds several entries; their conditions need not be identical. Equal values may be shown once. Out of some 400,000 compounds screened, about 2,100 (0.53%) were called active. About 14% were inconclusive and are not listed. How the calls were made is not given here. The full list was thinned out, with actives kept by preference.

The target of this test is Ataxin-2 (Homo sapiens) (UniProt Q99700). Description: qHTS for Inhibitors of ATXN expression. The test is classed as functional. On the technique in general: Quantitative high-throughput screening tests each substance at several concentrations.
Chain of Ataxin-2 (Homo sapiens) (Q99700 whole entry): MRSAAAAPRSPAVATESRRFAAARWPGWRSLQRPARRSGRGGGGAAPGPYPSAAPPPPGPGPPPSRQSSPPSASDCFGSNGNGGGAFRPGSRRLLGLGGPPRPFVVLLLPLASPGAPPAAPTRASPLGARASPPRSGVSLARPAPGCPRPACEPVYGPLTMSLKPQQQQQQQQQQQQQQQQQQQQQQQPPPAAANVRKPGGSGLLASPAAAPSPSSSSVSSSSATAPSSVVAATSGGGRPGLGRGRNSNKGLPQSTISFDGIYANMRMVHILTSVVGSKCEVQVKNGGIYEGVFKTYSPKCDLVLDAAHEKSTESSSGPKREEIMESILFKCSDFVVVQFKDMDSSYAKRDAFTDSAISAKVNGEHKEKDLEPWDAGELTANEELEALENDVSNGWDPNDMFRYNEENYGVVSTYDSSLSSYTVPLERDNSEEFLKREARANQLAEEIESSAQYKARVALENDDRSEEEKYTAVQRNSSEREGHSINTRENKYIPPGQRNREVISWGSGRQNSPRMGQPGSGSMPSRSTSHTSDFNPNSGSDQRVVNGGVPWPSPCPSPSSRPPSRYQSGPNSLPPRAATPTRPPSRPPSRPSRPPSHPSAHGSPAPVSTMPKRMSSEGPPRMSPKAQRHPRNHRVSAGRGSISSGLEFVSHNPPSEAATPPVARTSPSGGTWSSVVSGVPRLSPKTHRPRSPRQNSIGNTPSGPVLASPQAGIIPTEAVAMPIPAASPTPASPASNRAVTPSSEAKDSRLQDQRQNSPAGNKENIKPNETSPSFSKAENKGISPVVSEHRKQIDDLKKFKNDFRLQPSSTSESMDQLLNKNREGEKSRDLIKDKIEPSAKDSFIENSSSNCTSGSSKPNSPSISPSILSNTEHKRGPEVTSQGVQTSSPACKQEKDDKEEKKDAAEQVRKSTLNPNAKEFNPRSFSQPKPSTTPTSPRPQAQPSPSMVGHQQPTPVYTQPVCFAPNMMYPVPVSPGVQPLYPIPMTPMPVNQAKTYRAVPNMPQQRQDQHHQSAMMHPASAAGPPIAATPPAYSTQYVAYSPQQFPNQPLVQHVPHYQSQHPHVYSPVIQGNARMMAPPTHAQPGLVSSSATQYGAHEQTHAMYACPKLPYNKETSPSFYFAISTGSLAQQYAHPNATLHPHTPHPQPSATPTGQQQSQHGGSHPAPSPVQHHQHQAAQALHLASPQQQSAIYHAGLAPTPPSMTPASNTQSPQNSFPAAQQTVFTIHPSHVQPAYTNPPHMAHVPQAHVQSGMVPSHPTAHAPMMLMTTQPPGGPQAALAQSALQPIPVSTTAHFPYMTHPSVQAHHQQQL
As for `COc1ccc(NCC(=O)n2c(C)c(C)c3ccccc32)cc1`, the Potency entry was “inactive”.

As to `Cc1occc1C(=O)NNC(=O)Nc1ccc(Cl)c(Cl)c1`, the Potency result is “inactive”.

With `O=C(O)C(=O)/C(=C\c1cccc(Cl)c1)c1ccc2ccccc2n1`, the Potency entry was “inactive”.

`O=C(OCC(=O)c1ccc[nH]1)c1cncc(Br)c1`: the Potency result was “inactive”.

`CC(=O)Nc1cccc(C(=O)NC2CCCc3c2cnn3-c2ccc(C(C)(C)C)cc2)c1` (centres undefined): the Potency is 8.91 µM (active).

As to `CCOC(=O)NC(=O)/C(=C/Nc1ccc(Cl)c(Cl)c1Cl)C(C)=O`, the Potency entry is “inactive”.

Take `CCCc1cc(NCc2ccccn2)n2c(nc3ccccc32)c1C#N`: the Potency result is “inactive”.

On to `CC(=O)Nc1ccc(S(=O)(=O)[N-]c2nc3ccccc3nc2-[n+]2ccc(NC(=O)c3ccc(F)cc3)cc2)cc1`, for which the Potency result is “inactive”.

With `COc1ccc(OC(C)C(=O)N(C)Cc2nc(-c3ccc(C)cc3)no2)cc1` (centres undefined), the Potency result was “inactive”.

`Oc1ncnc2sc3c(c12)CN(Cc1ccccc1)CC3`: the Potency entry was “inactive”.

Consider `Nc1ccc(Cn2ccc3c4c(N)nc(N)nc4ccc32)cc1`, for which the Potency is 29.9 µM (active).

For `COc1ccc(C(=O)c2c(N)sc3c2CCN(C(=O)OC(C)(C)C)C3)cc1`, the Potency entry is “inactive”.

As for `COCCn1c2nc(=O)n(-c3ccccc3)c(=O)c-2nc2ccccc21`, the Potency result is “inactive”.

For `CCN1C=C(C(=O)OC)C(c2cccc(C)c2)C(C(=O)OC)=C1`, the Potency entry was “inactive”.

Consider `CCOc1ccc(-n2cc(C(=O)c3cc(Cl)ccc3O)cc(C#N)c2=O)cc1`, for which the Potency result was “inactive”.

In the case of `CSc1ccccc1NC(=O)c1cc(-c2cccnc2)nc2ccc(Br)cc12`, the Potency was 42.3 µM (active).

With `Cc1cc(N2CCN(C)CC2)nc2ccc(NC(S)=NCCN3CCc4ccccc4C3)cc12`, the Potency is 28.2 µM (active).

For the molecule `CCOC(=O)CC1(C)c2nc(NC(C)=O)sc2Cc2sc(NC(C)=O)nc21`, the Potency entry is “inactive”.

On to `CCOC(=O)c1c(NC(=O)Nc2ccc(C)cc2)sc2c1CCN(C)C2`, for which the Potency result was “inactive”.

`CCNC(=O)N1CCN(S(=O)(=O)c2ccc3c(c2)OCCCO3)CC1`: the Potency result is “inactive”.

On to `Cc1cccn2c(=O)c3cc(C(=O)NCc4ccc(F)cc4)c(=N)n(CC4CCCO4)c3nc12` (centres undefined), for which the Potency entry was “inactive”.

As for `COc1cc2nc(NC(=O)c3ccc(S(=O)(=O)N4CCCC4)cc3)sc2cc1OC`, the Potency entry is “inactive”.

Take `CCN(CC)c1cc(C)c2cc(NC(=O)c3ccc(Br)o3)ccc2n1`: the Potency was 35.5 µM (active).

On to `O=C(NCc1ccc2c(c1)OCO2)c1nc(S(=O)(=O)Cc2ccccc2F)ncc1Cl`, for which the Potency was 20 µM (active).

With `CC1C/C(=C/c2ccccn2)C(=O)/C(=C/c2ccccn2)C1` (centres undefined), the Potency was 11.9 µM (active).

On to `COc1ccccc1-c1cc(C(=O)Nc2cc(C)n(Cc3ccc(Cl)cc3)n2)no1`, for which the Potency is 28.2 µM (active).

Turning to `Clc1cccc2c1CCN(Cc1nc(-c3cnccn3)no1)C2`, the Potency result is “inactive”.

`O=C1c2c(O)ccc(O)c2C(=O)c2c(NCCNCCO)ccc(NCCNCCO)c21`: the Potency is 2.99 µM (active) and 20 µM (active).

Turning to `O=C(CN1CCN(Cc2ccccc2)CC1)Nc1ccc2c(c1)CCC2`, the Potency result was “inactive”.

On to `COc1ccc(-n2nc3c(N4CCCC(C(=O)NCc5ccc(C)cc5)C4)nnc(C)c3c2C)cc1` (centres undefined), for which the Potency is 17.8 µM (active).

In the case of `Cc1noc(C)c1S(=O)(=O)Nc1ccc(C(C)C)cc1`, the Potency entry is “inactive”.

On to `Cc1csc(N/N=C/c2ccccn2)n1`, for which the Potency was 28.2 µM (active).

Regarding `COc1ccc(-c2nc(CN3CCC(C(=O)NC4CCCc5ccccc54)CC3)c(C)o2)cc1OC` (centres undefined), the Potency entry is “inactive”.

Consider `CCN(CC)C(=O)Cn1cc(C(=O)C(=O)N2CC=C(c3ccccc3)CC2)c2ccccc21`, for which the Potency result was “inactive”.

Turning to `COc1ccccc1C1CN(c2ccccc2)N=C1c1cccs1` (centres undefined), the Potency result is “inactive”.

Consider `CC1C(C#N)=C(SCC(N)=O)N=C2CC(C)(C)CC(O)=C21` (centres undefined), for which the Potency result is “inactive”.

For `COc1ccc(-c2nc3c4ccccc4ccn3c2Cc2ccccc2)cc1OC`, the Potency is 39.8 µM (active).

Take `CSCCC(NC(=O)COc1ccccc1)C(=O)NCCOc1ccccc1` (centres undefined): the Potency entry is “inactive”.

As for `CCCN1CNc2c(c(=O)[nH]c(=S)n2CCc2ccccc2)C1`, the Potency entry is “inactive”.

With `CCc1nnc(NS(=O)(=O)c2ccc(Nc3ccc([N+](=O)[O-])c4nonc34)cc2)s1`, the Potency was 17.8 µM (active).

Take `Cc1cc(=O)oc2c(CN3CC(C)OC(C)C3)c(O)c(Cl)cc12` (centres undefined): the Potency entry was “inactive”.

Turning to `Cc1[nH]c2ccccc2c1/C=C/C(=O)c1ccncc1`, the Potency entry was “inactive”.

As for `Cc1c(Cl)cccc1NC(=O)C1CCCN(C(=O)c2cnn(-c3ccccc3)c2-n2cccc2)C1` (centres undefined), the Potency is 39.8 µM (active).

In the case of `O=c1c2ccccc2[nH]c2ccc(O)cc12`, the Potency entry is “inactive”.

As to `O=C(COC(=O)Cc1ccsc1)NNC(=O)c1ccccc1`, the Potency result was “inactive”.

Take `COc1ccc(C2C3=C(CCCC3=O)N(CC(=O)O)C3=C2C(=O)CCC3)cc1Br`: the Potency result is “inactive”.

`CC(=O)c1cccc(NC(=O)CC2SC(N/N=C/c3ccccc3)=NC2=O)c1` (centres undefined): the Potency result is “inactive”.

Consider `COc1ccc(C2C=C(c3ccccc3)Nc3nc(NC(C)=O)nn32)cc1` (centres undefined), for which the Potency result was “inactive”.

Consider `CNC(=O)c1cc(NC(=O)CCn2nc(-c3ccccc3)c3ccccc3c2=O)ccc1OC`, for which the Potency entry was “inactive”.

Regarding `CCCCCc1c(-c2ccc(Cl)cc2)ncn1CCc1ccccc1OC`, the Potency is 39.8 µM (active).

As for `Cc1cccn2c(=O)c3cc(C(=O)NC4CCCCCC4)sc3nc12`, the Potency result was “inactive”.

As to `O=c1oc2c(O)cccc2cc1-c1nc2ccccc2[nH]1`, the Potency entry is “inactive”.

Turning to `CC(C)[C@H](NC(=O)OC(C)(C)C)c1nnc(S(=O)(=O)Cc2c(F)cccc2Cl)o1`, the Potency was 22.4 µM (active).

Turning to `COC(=O)c1cc(N2CCN(C)CC2)nc2ccccc12`, the Potency entry is “inactive”.

As for `C=CCn1c(S)nnc1-c1ccc2ncccc2c1`, the Potency entry is “inactive”.

With `O=C(CN1C(=O)NC(Cc2c[nH]c3ccccc23)C1=O)Nc1cccc(S(=O)(=O)N2CCCC2)c1` (centres undefined), the Potency entry was “inactive”.

Regarding `CCOc1ccc(C2=CC(c3ccccc3)n3ncnc3N2)cc1` (centres undefined), the Potency entry is “inactive”.

On to `CCS(=O)(=O)N1CCC(NC(=O)C(Cc2ccc(OC)c(OC)c2)NC(C)=O)CC1` (centres undefined), for which the Potency entry was “inactive”.

For the molecule `CN(C(=O)COC(=O)c1cccnc1O)C1CCCCC1`, the Potency entry was “inactive”.

On to `NNC(=O)c1cc2c(ccc3ccccc32)o1`, for which the Potency result is “inactive”.

For the molecule `COc1ccc(CCN2C(=O)COc3ccccc3C2C(=O)Nc2ccc3c(c2)OCCO3)cc1OC` (centres undefined), the Potency is 25.1 µM (active).

`CC(C)N(C(=O)CS(=O)(=O)c1ccc(Cl)c(Cl)c1)C(C)C`: the Potency entry was “inactive”.

As to `COc1cccc(N2[C@@H](CC(C)=O)c3ccc(/C=C/C(C)=O)cc3S2(=O)=O)c1`, the Potency is 35.5 µM (active).

For the molecule `O=C(Nc1nc2ccccc2s1)c1cc2c(s1)-c1ccccc1OC2`, the Potency entry is “inactive”.
